Laboratory results reported in PubChem BioAssay (NCI).
Compounds without any hit were thinned out: in the full panel of roughly 83,000, 20% have a hit.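 Results are percent growth after 48 hours of single-concentration exposure. 100 means growth as in untreated cells, lower positive values show inhibition; negative values down to -100 show cell death.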 Values without a mark were called inactive. The source made the active and inactive calls. How the source made its calls: active means growth percent below 10; inactive means the rest.

These compounds were tested on KM12 colon (assay: NCI-60 one-dose screen, 48 h (100 = growth as untreated, 0 = no growth, -100 = all killed)). Details: 10 µM unless noted.
Work on CC(=O)Oc1c2c(nc3c1c1ccccc1n3Cc1ccccc1)-c1ccccc1C2 yielded a growth of 88.7%. C/C(=C\c1cnc(C)s1)[C@@H]1C[C@@H]2O[C@@H]2CCC[C@H](C)[C@H](O)[C@@H](C)C(=O)C(C)(C)[C@@H](O)CC(=O)O1 was tested, and the growth was 24.6%. In the case of OCCNc1nc(NCCO)nc(Nc2ccc(C3=NN(c4cc(Cl)cc(Cl)c4)C(c4ccc(C(F)(F)F)cc4)C3)cc2)n1 (configuration not stated), the growth is reported as 26%. CCOCCc1c(O)nc(SC)[nH]c1=O was tested, and the growth was 101%. With CN(C)[C@@H]1C(=O)C(C(N)=O)=C(O)[C@@]2(O)C(=O)C3=C(O)c4c(O)cc(CN5CCc6ccccc6C5)c(Cl)c4C[C@H]3C[C@@H]12 the growth was -82.9% (active). For CCCCn1c(=O)c(/C=C/C(=O)/C=C/c2cc3ccccc3n(CCCC)c2=O)cc2ccccc21, the growth was -75.8% (active). CCOC(=O)c1c(C)nc2c(c1N)CC(=O)N2CCc1ccccc1 gave a growth of 16.1%. In the case of C#CCOC(=O)[C@]1(C)CCC[C@]2(C)[C@H]3C[C@H]4C(C(C)C)=C[C@]3(CC[C@H]21)[C@@H]1C(=O)CCC(=O)[C@@H]14, the growth is reported as 87%. With C/C(=N/Nc1nc2ccccc2n1C)c1ccccn1 the growth was 19.7%. For C#C[C@@]1(O)[C@@H](CO)O[C@@H](n2cc(-c3ccco3)c3c(N)ncnc32)[C@@H]1O, the growth was 18.2%. Work on CC(=O)c1ccc(NC(=O)CSc2nnc(-c3cc(-c4ccc(Cl)cc4)nc4ccccc34)o2)cc1 yielded a growth of 89.3%. N#Cc1ccc(Oc2ccc3ccc(=O)oc3c2)cc1 showed a growth of 96.2%. C=C(C)[C@@H]1CC[C@]2(C(=O)O)CC[C@]3(C)[C@H](CC[C@@H]4[C@@]5(C)C[C@@H](CC#Cc6ccc(Cl)cc6)C(=O)C(C)(C)[C@@H]5CC[C@]43C)[C@@H]12 showed a growth of 26.3%. Work on CN1CCN(S(=O)(=O)O[C@@H]2C(=O)N(c3cc4c5ccccc5ccc4c4ccccc34)[C@H]2c2ccc(F)cn2)CC1 yielded a growth of 91.1%. With Cc1cc(C)c2nc(Nc3nc(C)c(C)c(=O)[nH]3)nc(C)c2c1 the growth was 11.3%. COC(=O)c1nc(-c2ccccc2)oc1S(=O)(=O)n1nc(C)cc1N showed a growth of 96.3%. For COc1ccc2cc(/C=C3\N=C(c4cc(OC)c(OC)c(OC)c4)OC3=O)c(OC)nc2c1, the growth was 98.9%. With O=C(CSC(=S)N1CCCCC1)Nc1ccccc1 the growth was 95.8%. In the case of COc1cc(NC(=O)c2cc(O)c(C/C=C(\C)CCC=C(C)C)c(O)c2)cc2c1O[C@]1(C)CC[C@@H](O)C(C)(C)[C@H]1C2, the growth is reported as 7.44% (active). For CCN1CCC[C@H]1c1cc(O)c2c(c1OC)C[C@H]1C[C@H]3[C@H](N)C(=O)C(C(N)=O)=C(O)[C@@]3(O)C(=O)C1=C2O, the growth was 5.97% (active). For O=c1c2ccccc2oc2ccc(OCCCCCCN3CCCCCC3)cc12, the growth was 29%. NCCN1CCNCC1 showed a growth of 109%. In the case of C=C(C)[C@@H]1CC[C@]2(C(=O)OCCOCCOCC[P+](c3ccccc3)(c3ccccc3)c3ccccc3)CC[C@]3(C)[C@H](CC[C@@H]4[C@@]5(C)CC[C@H](C)C(C)(C)[C@@H]5CC[C@]43C)[C@@H]12, the growth is reported as -81.3% (active). O=C1CCC23OC(C(O)c4ccccc4N12)C1C(Br)=NOC13 (configuration not stated) gave a growth of 103%. Compound CCOC(=O)c1c(C)nc2c(c1N)/C(=C/c1ccccn1)C(=O)N2Cc1ccccc1 has a growth of 12.2%. C[C@H]1[C@H](C)CC[C@]2(C(=O)OCCCC[P+](c3ccccc3)(c3ccccc3)c3ccccc3)CC[C@]3(C)C(=CC[C@@H]4[C@@]5(C)CC[C@H](OC(=O)C(Cl)Cl)C(C)(C)[C@@H]5CC[C@]43C)[C@H]12 was tested, and the growth was -85.7% (active). With C=C1C(=O)O[C@H]2[C@H]1CC/C(COC(=O)n1ccnc1)=C\CC[C@@]1(C)O[C@@H]21 the growth was 105%. CCOCc1cc(C(C)(C)C)ccc1O showed a growth of 106%. Compound COC(=O)c1ccc2c(c1)NC(=O)[C@@H]1CCCN21 has a growth of 101%. In the case of O=C(Nc1cccc(-c2cccc(F)c2)c1)C1CCN(Cc2cccc3cccnc23)CC1, the growth is reported as 53.3%. In the case of CCCCn1c(=O)c(/C=C/C(=O)/C=C/c2ccc(O)c(OC)c2)cc2ccc(Cl)cc21, the growth is reported as 6.78% (active). N#Cc1ccc(C2C3=C(CCCC3=O)OC3=C2C(=O)c2ccccc2C3=O)cc1 (configuration not stated) showed a growth of 89.8%.
